High-throughput results: PubChem BioAssay, Buhrlage Lab, Dana-Farber Cancer Institute and Novartis Institutes for BioMedical Research (Cambridge, Mass)
OTUD3 inh: human OTUD3 deubiquitinase inhibition; inhibition, % at 25 µM; 47,000 tested, 0.7% active; purified OTUD3, Ub-rhodamine fluorescence, 2 h; AID 1645858; Q5T2D3
Target sequence (Q5T2D3 whole entry, looked up): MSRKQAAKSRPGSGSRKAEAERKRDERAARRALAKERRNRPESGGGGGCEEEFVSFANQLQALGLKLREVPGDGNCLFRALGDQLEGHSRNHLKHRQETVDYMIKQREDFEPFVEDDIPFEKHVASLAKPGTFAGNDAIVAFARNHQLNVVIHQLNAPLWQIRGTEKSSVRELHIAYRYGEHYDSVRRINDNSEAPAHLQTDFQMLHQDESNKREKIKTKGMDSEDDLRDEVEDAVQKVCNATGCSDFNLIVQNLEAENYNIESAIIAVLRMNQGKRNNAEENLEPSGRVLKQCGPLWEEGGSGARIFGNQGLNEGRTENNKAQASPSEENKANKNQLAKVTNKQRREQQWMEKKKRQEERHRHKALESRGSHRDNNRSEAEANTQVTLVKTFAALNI
USP17 inh: inhibitors of human USP17 deubiquitinase. inhibition, % at 50 µM. A8MUK1. purified USP17, Ub-rhodamine cleavage fluorescence, 3 h. 47,000 tested, 6.5% active
USP10 inh: human USP10 deubiquitinase inhibition | Q14694 | purified USP10, Ub-rhodamine fluorescence, 60 min | inhibition, % at 20 µM | 47,000 tested, 1.1% active
USP8 inh: inhibitors of human USP8 deubiquitinase | P40818 | purified USP8, Ub-rhodamine cleavage fluorescence, 30 min | inhibition, % at 20 µM | 47,000 tested, 4.2% active
USP28 inh: human USP28 deubiquitinase inhibition; inhibition, % at 25 µM; 47,000 tested, 3% active; Q96RU2; purified USP28, Ub-rhodamine cleavage fluorescence, 30 min
USP30 inh: inhibitors of human USP30 deubiquitinase; inhibition, % at 25 µM; 47,000 tested, 5.3% active; purified USP30, Ub-rhodamine cleavage fluorescence
Hits are given with their value. Shown are actives, neighbours in structure and some others; about 13% of the full set was active somewhere. Cut-off read from the data, not from the text of the source: active = inhibition above about 30%; inactive = the rest.

For COc1ccc(Cn2nnnc2CN2CCN(c3nc4ccccc4s3)CC2)cc1 the results were OTUD3 inh inactive, USP17 inh inactive, USP10 inh inactive, USP8 inh inactive, USP28 inh inactive and USP30 inh inactive.
For CC1=C(c2ccc(Cl)cc2)S(=O)(=O)NC1=NCC(=O)Nc1ccc(F)cc1 the results were OTUD3 inh inactive, USP17 inh 64.1, USP10 inh inactive, USP8 inh inactive, USP28 inh inactive and USP30 inh 43.6.
Screening NS(=O)(=O)c1cccc(NC(=O)/C=C/c2cn(-c3ccccc3)nc2-c2cccc([N+](=O)[O-])c2)c1 returned OTUD3 inh inactive, USP17 inh inactive, USP10 inh 63, USP8 inh 71, USP28 inh inactive and USP30 inh 34.
`O=C(Nc1nc2c(s1)CN(C(=O)c1cc(-c3ccco3)on1)CC2)C1CCCO1` (centres undefined) gave OTUD3 inh inactive, USP17 inh 33.3, USP10 inh inactive, USP8 inh 58.9, USP28 inh inactive and USP30 inh inactive.
`COc1cc(-c2oc3cc(OC)c(OC)c(O)c3c(=O)c2OC)ccc1O` gave OTUD3 inh inactive, USP17 inh inactive, USP10 inh inactive, USP8 inh inactive, USP28 inh inactive and USP30 inh inactive.
Screening Cc1ccc2c(c1)[nH]c1c(N3CCc4ccccc4C3)ncnc12 returned OTUD3 inh inactive, USP17 inh 43, USP10 inh inactive, USP8 inh 35, USP28 inh inactive and USP30 inh inactive.
Screening CCc1ccc2nc(N(CCCn3ccnc3)C(=O)c3cccs3)sc2c1 returned OTUD3 inh inactive, USP10 inh inactive, USP8 inh inactive, USP28 inh inactive and USP30 inh 46.
`COc1ccc(CCn2c(-c3ccc(C)cc3)nc3c(c(=O)c4ccccc4n3C)c2=O)cc1` gave OTUD3 inh inactive, USP17 inh inactive, USP10 inh inactive, USP8 inh inactive, USP28 inh inactive and USP30 inh inactive.
`O=S(=O)(NC1CCCCCC1)c1ccc(-c2ccno2)s1` gave OTUD3 inh inactive, USP17 inh inactive, USP10 inh inactive, USP8 inh inactive, USP28 inh inactive and USP30 inh inactive.
For Cc1ccc(NC(=O)C2CCCN(c3cnccn3)C2)cc1 (centres undefined) the results were OTUD3 inh inactive, USP17 inh inactive, USP10 inh inactive, USP8 inh inactive, USP28 inh inactive and USP30 inh inactive.
`O=C(NCCc1c[nH]c2ccccc12)C(=O)Nc1cccc2ncccc12` gave OTUD3 inh inactive, USP17 inh 42, USP10 inh inactive, USP8 inh inactive, USP28 inh inactive and USP30 inh inactive.
Cc1cc(N2CCN(c3ccc([N+](=O)[O-])cc3)CC2)nc2cc3c(cc12)CCC3 was read as OTUD3 inh inactive, USP17 inh 30.3, USP10 inh inactive, USP8 inh inactive, USP28 inh inactive and USP30 inh inactive.
Screening Cc1ccc(NC(=O)C(C)Sc2nnc(-c3cccnc3)o2)c(C)c1 (centres undefined) returned OTUD3 inh inactive, USP17 inh inactive, USP10 inh inactive, USP8 inh inactive, USP28 inh inactive and USP30 inh inactive.
Screening CCc1nc2ccccc2c(NC(=O)Cc2ccc(OC)c(OC)c2)c1C returned OTUD3 inh inactive, USP17 inh inactive, USP10 inh inactive, USP8 inh inactive, USP28 inh inactive and USP30 inh inactive.
For Cc1cc(C)n(CC(=O)N2N=CCC2(O)C(F)(F)F)n1 (centres undefined) the results were OTUD3 inh inactive, USP17 inh inactive, USP10 inh inactive, USP8 inh 37, USP28 inh inactive and USP30 inh inactive.
`CCc1nc2ccc(C(=O)Nc3nc(-c4ccc5c(c4)CCN5C(=O)C(C)C)cs3)cc2nc1CC` gave OTUD3 inh inactive, USP17 inh inactive, USP10 inh inactive, USP8 inh inactive, USP28 inh inactive and USP30 inh inactive.
For N#C/C(=C\c1ccc(OCc2cccc(C(=O)O)c2)cc1)c1ccc(F)cc1 the results were OTUD3 inh inactive, USP17 inh 69, USP10 inh 77, USP8 inh 59, USP28 inh inactive and USP30 inh inactive.
`CCCN1C=NS(=O)(=O)c2cc(C(=O)Nc3cc(Cl)ccc3OC)ccc21` gave OTUD3 inh inactive, USP17 inh inactive, USP10 inh inactive, USP8 inh inactive, USP28 inh inactive and USP30 inh 35.
For O=C1c2cccc(O)c2C(=O)c2c(O)cccc21 the results were OTUD3 inh inactive, USP17 inh inactive, USP10 inh inactive, USP8 inh inactive, USP28 inh inactive and USP30 inh inactive.
